# Bioassay records deposited in PubChem BioAssay by National Center for Advancing Translational Sciences (NCATS).
# HepG2 tox: qHTS for Inhibitors of TGF-b: Cytotox Counterscreen; HepG2 CAGA-GFP viability, ATP luminescence, 18 h; Potency, µM (top dose mostly 46.1 µM), inactives show at the top dose activity change, negative = cytotoxicity, actives largely listed as cytotoxic; actives 0.76% (n = 410,000); note: potency is the fitted concentration of half-maximal effect
#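 CellTiter-Glo luminescence gave cytotoxicity after 18 hours at 37 degrees C. The cells were HepG2 CAGA-GFP in 1% FBS DMEM, stimulated with 500 pg/mL TGF-beta after compound addition. %Activity was normalised to no-cell wells (complete cell-killing) and DMSO (no toxicity), and curves were fitted and classified.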
# TDP1 cell noCPT: qHTS for Inhibitors of human tyrosyl-DNA phosphodiesterase 1 (TDP1): qHTS in cells in absence of CPT. DT40 Tdp1-/- hTDP1 cells, no CPT, ATP luminescence, 48 h. Potency, µM (doses to about 46.2 µM), inactives show at the top dose activity change, negative = growth inhibition, hits mostly inhibitors. actives 15% (n = 420,000). AID 686978, 2013; note: potency is the fitted concentration of half-maximal effect; % is set by controls: 0 for no effect and ±100 for the full control effect; nearly all actives have a fitted effect of over 55% in size
#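 Chicken DT40 Tdp1-/- cells stably complemented with human TDP1 were seeded at 400 cells/well with DMSO in place of 20 nM camptothecin. After compound pinning, cells grew at least 48 hr at 37 °C; viability read by CellTiter-Glo luminescence.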
# TDP1 inh: qHTS Assay for Inhibitors of Tyrosyl-DNA Phosphodiesterase (TDP1); actives 0.28% (n = 350,000); AID 485290, 2010; Tyrosyl-DNA phosphodiesterase 1 (Homo sapiens), Q9NUW8; Potency, µM (titrated, usually from 130 µM), without a hit: top-dose activity change, negative = inhibition, actives largely listed as inhibitors; recombinant TDP1, AlphaScreen DNA substrate cleavage; note: potency is the fitted concentration of half-maximal effect; % is set by controls: 0 for no effect and ±100 for the full control effect; nearly all actives have a fitted effect of over 40% in size
# Target sequence (Q9NUW8 whole entry, looked up): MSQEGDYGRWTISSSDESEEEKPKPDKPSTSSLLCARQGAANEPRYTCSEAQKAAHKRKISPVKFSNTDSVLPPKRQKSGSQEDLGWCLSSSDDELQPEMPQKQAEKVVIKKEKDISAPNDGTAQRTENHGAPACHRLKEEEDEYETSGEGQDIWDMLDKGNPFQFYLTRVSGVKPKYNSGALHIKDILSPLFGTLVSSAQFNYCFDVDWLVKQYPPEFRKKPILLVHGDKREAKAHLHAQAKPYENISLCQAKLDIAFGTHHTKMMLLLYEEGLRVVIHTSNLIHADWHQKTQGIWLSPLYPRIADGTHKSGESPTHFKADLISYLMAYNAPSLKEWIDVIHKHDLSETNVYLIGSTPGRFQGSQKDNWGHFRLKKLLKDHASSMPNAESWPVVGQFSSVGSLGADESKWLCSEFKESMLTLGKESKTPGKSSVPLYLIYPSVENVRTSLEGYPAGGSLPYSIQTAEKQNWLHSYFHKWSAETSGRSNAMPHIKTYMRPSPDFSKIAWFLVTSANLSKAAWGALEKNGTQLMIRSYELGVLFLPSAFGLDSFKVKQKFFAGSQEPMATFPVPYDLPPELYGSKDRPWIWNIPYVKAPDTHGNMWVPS
#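 Signal: AlphaScreen proximity between streptavidin donor and anti-FITC acceptor beads on intact substrate. Reaction: Tdp1 1 nM, substrate 15 nM final, 5 min RT after 15 min compound preincubation.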
# IL1B secr inh: qHTS for Inhibitors of Inflammasome Signaling: IL-1-beta AlphaLISA Primary Screen; THP-1 LPS/ATP IL-1B secretion, AlphaLISA, 16 h; hits give low values; activity change, % at 57.5 µM; actives 4.7% (n = 360,000); AID 743279, 2014; in the data active = activity change below about -50%; inconclusive = mostly about -30% to -49%; note: % is set by controls: 0 for no effect and ±100 for the full control effect
#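 THP-1 cells pretreated 1 hr with compounds (up to 57.5 uM final), then stimulated with LPS (250 ng/mL final) plus ATP (1.25 mM final); secreted IL-1B measured by AlphaLISA after 16 hr, decreased signal indicating inhibition.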
# DT40 TDP1 CPT: qHTS for Inhibitors of human tyrosyl-DNA phosphodiesterase 1 (TDP1): qHTS in cells in presence of CPT | chicken DT40 Tdp1-/-;hTDP1 cells + 20 nM CPT, ATP luminescence, 48 h | Potency, µM (doses to about 46.2 µM), for the others: top-dose activity change, negative = growth inhibition, actives largely listed as inhibitors | actives 12% (n = 420,000); note: potency is the fitted concentration of half-maximal effect; % is set by controls: 0 for no effect and ±100 for the full control effect; nearly all actives have a fitted effect of over 55% in size
#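 Chicken DT40 Tdp1-/- cells stably complemented with human TDP1 were seeded at 400 cells/well in medium containing 20 nM camptothecin, exposed to pin-transferred compounds, and grown at 37 °C for at least 48 hr. Viability was read as ATP luminescence.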
# TGFb SMAD3 inh: qHTS for Inhibitors of TGF-b. AID 588855, 2011. Potency, µM (highest dose often 46.1 µM), for inactives: at the highest dose activity, negative = inhibition, hits mostly inhibitors. HepG2 CAGA-GFP TGF-b/SMAD3 reporter, GFP fluorescence, 18 h; TGF-beta stimulated, 500 pg/mL final. actives 1.2% (n = 410,000); note: potency is the fitted concentration of half-maximal effect; % is set by controls: 0 for no effect and ±100 for the full control effect; nearly all actives have a fitted effect of over 65% in size
#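 GFP signal (ex488/em500-530) from TGF-beta-stimulated HEPG2 CAGA-GFP cells, 500 pg/mL final, 18 h at 37 degrees C in DMEM plus 1% FBS, normalized to unstimulated and DMSO-stimulated controls.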
# The depositor's hits bear a star; ? = inconclusive; . = no result given; ! = not confirmed by another sample; [ ] = dose if it differs, or a comment. An excerpt weighted towards active compounds, which were near 18% of everything screened. Unless noted, calls come from the whole dose curve; as a rule, active = well fitted curve in the direction sought with a large enough effect; inconclusive = small, poorly fitted or top-dose-only effect, or another doubt; inactive = no such curve, though single readings can be large; an effect the other way counts as inactive or inconclusive.
SMILES,HepG2 tox,TDP1 cell noCPT,TDP1 inh,IL1B secr inh,DT40 TDP1 CPT,TGFb SMAD3 inh
O=C(O)CN1C(=O)C(=O)N(Cc2ccc(Cl)cc2Cl)C1=O,3%,2%,.,14,9%,13%
Cc1ccccc1Nc1c(-c2ccc(N3CCOCC3)cc2)nc2ccccn12,-21%,?,12%,.,?,?
COC(=O)C1C(=O)C2=C(CC1C)NC(C)=C(C(=O)OC1CCCCC1)C2c1ccc(N(C)C)cc1 (centres undefined),3%,16µM*,2%,-3,?,-10%
COc1cc(/C=N/Nc2ccccc2)ccc1O,-6%,-2%,.,21,1%,3%
CCCCc1c(-c2ccccc2OC)ncn1CCc1ccccc1Cl,.,15µM*,.,-62*,7.3µM*,.
COc1cc(NC(=O)c2ccc(N)nc2)cc(C(=O)Nc2cccc(C(F)(F)F)c2)c1,-28%,16µM*,-5%,-11,?,?
O=C(COc1ccccc1F)Nc1ccc2nc(SCc3ccccc3)sc2c1,-8%,-20%,-6%,.,-26%,-32%
Cc1cccc(C)c1OCc1nc2ccccc2c(=O)n1/N=C/c1ccc(OCC(=O)O)cc1,-23%,?,-3%,6,-26%,5%
CCc1nc2ccc(C(=O)NCc3ccc4c(c3)OCO4)cn2c1N(C)Cc1ccc(OC)cc1,-26%,23µM*,.,-10,18µM*,?
OC(c1ccccn1)c1c[nH]c2ccccc12 (centres undefined),-24%,-21%,8%,-1,-10%,2%
COc1cc(/C=C/c2nc3cc(Cl)ccc3c(=O)n2-c2cccc(C(F)(F)F)c2)cc(OC)c1OC,-24%,?,-3%,.,?,-15%
COCCNC(=O)/C(C#N)=C/c1cccc(/C=C(\C#N)C(=O)NCCOC)c1,-47%,12µM*,3%,-99*,5.8µM*,?
CCOC(=O)c1cn2nc(-c3ccc(OC)cc3)cc2nc1C1CCN(C(=O)OC(C)(C)C)CC1,-2%,?,-2%,?,?,-23%
CCC1=NN(C(=O)c2ccc(Cl)cc2)C(O)(c2ccc(C)cc2)C1 (centres undefined),13µM*,?,5%,48,?,11µM*
Cc1ccc(Cl)cc1NC(=O)CC(O)(C(F)(F)F)C(F)(F)F,-36%,?,-8%,-83*,18µM*,13µM*
CC1=NOC(=O)/C1=C/c1ccc(N(C)C)cc1,-7%,-11%,5%,-6,3%,4%
O=C(/C=N/NC(=O)c1ccc(Cl)cc1Cl)c1ccccc1,-29%,?,10%,-77*,?,?
c1ccc(C2[C@H]3CN(Cc4cccnc4)[C@H](c4ccccc4)C34CC2(c2cccnc2)C4)cc1 (some centres undefined),-58%,?,16%,-5,?,14µM*
Cc1cccc(NC(=O)CN2CCN(C(=O)C(C)Oc3ccc(C#N)cc3)CC2)c1C (centres undefined),-13%,-9%,0%,0,-29%,-8%
COc1ccc(S(=O)(=O)NCCc2csc(-c3ccc(F)cc3)n2)cc1F,-38%,26µM*,5%,.,23µM*,?
